Assay results from PubChem BioAssay (NCI).
About 79,000 compounds went through this panel and 15% of them were active in at least one assay; those are over-represented in the sample as a whole. Cut-off read from the data, not from the text of the source: active = growth inhibition above about 70%; inactive = the rest.

Key:
[1] = NCI Yeast Anticancer Drug Screen. Data for the rad50 strain (AID 155);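 note: 0% = growth of vehicle-only cultures of the same strain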; details: S. cerevisiae rad50 strain growth inhibition; at 50.0 µM; active compounds read high
Outline: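 DNA repair mutant yeast, compound exposure, growth read-out; inhibition is taken relative to vehicle.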

[2] = NCI Yeast Anticancer Drug Screen. Data for the mec2-1 strain (AID 157); details: S. cerevisiae mec2-1 strain, at 50.0 µM, active compounds read high
Outline: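 Yeast mec2-1 mutant treated with compound. Readout: growth inhibition vs vehicle controls.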

[3] = NCI Yeast Anticancer Drug Screen. Data for the sgs1 mgt1 strain (AID 161);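 note: 0% = growth of cultures given vehicle only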; details: S. cerevisiae sgs1 mgt1 strain, at 50.0 µM, active compounds read high
Outline: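 Read-out: growth inhibition vs vehicle controls. Cells: mutant yeast strain deficient in DNA damage repair.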

[4] = NCI Yeast Anticancer Drug Screen. Data for the cln2 rad14 strain (AID 165);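 note: 0% = growth equal to vehicle treated cultures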; details: S. cerevisiae cln2 rad14 strain, at 50.0 µM, active compounds read high
Outline: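 cln2 rad14 yeast strain; compound exposure; growth inhibition read vs vehicle controls.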

[5] = NCI Yeast Anticancer Drug Screen. Data for the bub3 strain (AID 167); details: S. cerevisiae bub3 mutant strain, at 50.0 µM, active compounds read high
Outline: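 In this screen, a yeast mutant lacking normal mitotic checkpoint function is challenged with compound. Relative growth versus vehicle gives the inhibition value.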

[6] = NCI Yeast Anticancer Drug Screen. Data for the mlh1 rad18 strain (AID 175); details: S. cerevisiae mlh1 rad18 strain growth inhibition; at 50.0 µM; active compounds read high
Outline: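 Yeast w/ defined DNA-repair lesions; compound exposure; growth vs vehicle controls → % inhibition.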

Measured: growth inhibition

CCSC(SCC)C(O)C(O)C(O)C(C)O (stereo unspecified)
inactive: [1] 31.8% | [2] 1.55% | [3] 4% | [4] -34.1% | [5] -5.05% | [6] 6.55%

CCCCC(CC)CN(CC(CC)CCCC)C1C=CCCC1 (stereo unspecified)
inactive: [1] 3.6% | [2] -10.3% | [3] 7.9% | [4] -36.8% | [5] 6.5% | [6] 2.7%

O=C1OCCOCCOCCOCCOCCOCCOC(=O)c2cccc1n2
inactive: [1] 28.9% | [2] -0.7% | [3] 7% | [4] 13.3% | [5] -0.35% | [6] 9.6%

O=C(CC(C(=O)c1cccs1)c1cccs1)c1ccccc1Cl (stereo unspecified)
inactive: [1] -10% | [2] -27.6% | [3] -12.6% | [4] -11.3% | [5] -3.8% | [6] -8.15%

CCOC(=O)C1=C(C)N(C2OC(COC(=O)c3ccccc3)C(OC(=O)c3ccccc3)C2OC(=O)c2ccccc2)C(=S)NC1c1ccccc1 (stereo unspecified)
inactive: [1] -0.8% | [2] -27.1% | [3] 10.6% | [4] -2.6% | [5] -4.85% | [6] -6.05%

CC1(C)CC(=O)N(Nc2ccccc2)C1=O
inactive: [1] -8.55% | [2] -7.6% | [3] -8.8% | [4] -7.35% | [5] -12.7% | [6] -13.7%

OCC1OCOC1C1OCOC1CO (stereo unspecified)
inactive: [1] 0.55% | [2] 4.35% | [3] 3.95% | [4] 2.9% | [5] -2.55% | [6] -3.45%

CCOC(=O)C1CSCN1C(C)=O (stereo unspecified)
inactive: [1] -33.4% | [2] -20.6% | [3] -4.3% | [4] -34.5% | [5] -11.8% | [6] -21.9%

CCC(/C(=N/NC(=O)C[N+](C)(C)C)c1ccccc1)C1OC(=O)c2ccccc21 (stereo unspecified)
inactive: [1] 15.2% | [2] 2.15% | [3] 16.1% | [4] 23.2% | [5] 19.4% | [6] 18.4%

Cn1ncc2c(=O)[nH]c(NN)nc21
inactive: [1] -8.35% | [2] -4.45% | [3] -4.8% | [4] -17.8% | [5] -0.95% | [6] -1.95%

COc1ccc(C(=O)c2cc(OC)c(OC)c(OC)c2)cc1OC
inactive: [1] -21.9% | [2] -27.2% | [3] -13.8% | [4] 0.3% | [5] 7.45% | [6] -10.4%

CSC1=C(CCC(C)CCCC(C)CCCC(C)CCCC(C)CCCC(C)CCCC(C)C)C(=O)c2sccc2C1=O (stereo unspecified)
inactive: [1] 15.7% | [2] 13.6% | [3] -1.45% | [4] -17.9% | [5] 11.5% | [6] -5.95%

CCSC1=C(SCC)C(=O)C(SCC)=C(SCC)C1=O
inactive: [1] -1.25% | [2] 16.1% | [3] 13.9% | [4] -22.4% | [5] -1.65% | [6] 15.4%

O=C(Nc1nnc(C(F)(F)F)s1)c1c(F)cccc1F
inactive: [1] 7.75% | [2] 16.7% | [3] 24.9% | [4] 19.5% | [5] 37% | [6] 30.1%

CCCCCCCCCCCCCCCCCC(N)=O
inactive: [1] 5.2% | [2] -14.2% | [3] 3.35% | [4] -15.7% | [5] -2.5% | [6] 25.4%

C=CCC1(C)C(=O)CCC1=O
inactive: [1] -18.5% | [2] -5.8% | [3] 0.6% | [4] -12.6% | [5] 1.15% | [6] -4.1%

Cc1c([N+](=O)[O-])ccn1C
inactive: [1] -1.55% | [2] 10.9% | [3] -5.7% | [4] 9.25% | [5] 7.2% | [6] -3.7%

O=c1oc2ccccc2cc1S(=O)(=O)c1ccccc1
inactive: [1] 1.35% | [2] 4.8% | [3] 1.4% | [4] -53.1% | [5] -0.95% | [6] 18.4%

CCCc1ccc(N=Cc2cc(OC)c(OC)c(OC)c2)cc1
inactive: [1] -1.85% | [2] 13.3% | [3] 13.5% | [4] 4.4% | [5] -8% | [6] 21.6%

CC1=CCC(CC=O)C1(C)C (stereo unspecified)
inactive: [1] 9.95% | [2] -1.95% | [3] -6.3% | [4] -43.4% | [5] -6.65% | [6] -3.45%

CC(C)(C)N=C(N)NC#N
inactive: [1] 9.6% | [2] 9.25% | [3] -9.85% | [4] 17.1% | [5] -4.5% | [6] -33.3%

CS(=O)(=O)CC1=NC(=N)N=C1CS(C)(=O)=O
inactive: [1] 6.05% | [2] -14.9% | [3] -8.95% | [4] -4.85% | [5] -29.8% | [6] 2.1%

OC1CCCN(CCNN2CCCC2)C1 (stereo unspecified)
inactive: [1] 17.9% | [2] 9.65% | [3] 15.4% | [4] 31.1% | [5] 2.35% | [6] 15.3%

NC(=O)c1ccc[n+](CC(=O)Nc2ccccc2)c1
inactive: [1] -5.6% | [2] 0.65% | [3] 6.45% | [4] -30.6% | [5] 1.95% | [6] 3.8%

O=C(O)c1ccc(F)cc1C(=O)O
inactive: [1] 5.5% | [2] 6% | [3] 4.75% | [4] 5.25% | [5] 3.2% | [6] 1.45%

CC(=O)c1c(C)n(-c2ccccc2)c2c1nnc1ccccc12
inactive: [1] 3.3% | [2] 3.65% | [3] 22.2% | [4] -8.65% | [5] -5.65% | [6] 4.15%

Cc1ccc(C)c(NC(=S)Nc2ccccc2)c1
inactive: [1] 0.8% | [2] -9% | [3] 3.5% | [4] -24.6% | [5] 54% | [6] 1.7%

CCOC(=O)c1c(-c2ccc(Cl)cc2)c(C#N)c(=S)n(C2OC(COC(C)=O)C(OC(C)=O)C(OC(C)=O)C2OC(C)=O)c1-c1ccccc1 (stereo unspecified)
inactive: [1] -1.45% | [2] -3.9% | [3] -6.8% | [4] 25.9% | [5] 17.9% | [6] 4.7%

O=S1(=O)OCCOS(=O)(=O)C1S(=O)(=O)c1ccc2ccccc2c1
inactive: [1] 50.5% | [2] -6.15% | [3] 9.3% | [4] 34.8% | [5] 1.4% | [6] 11.8%

CC(=O)Oc1ncnc2c1cnn2C
inactive: [1] -8.95% | [2] -1.65% | [3] -15.6% | [4] -38.6% | [5] 2.15% | [6] -3.3%

O=C1CN(CCCN2CCOCC2)CC(=O)N2Cc3ccccc3CN12
inactive: [1] -25.9% | [2] -3.8% | [3] -9.45% | [4] -0.45% | [5] 2.95% | [6] 3.7%

CC1(C)C(CBr)=[N+]([O-])C(C)(C)N1O
inactive: [1] 4.8% | [2] -0.6% | [3] -15.2% | [4] 13.6% | [5] -12.9% | [6] 21.6%

COc1ccc(CCNC(=S)N/C=C(\C#N)S(=O)(=O)c2ccc(C)cc2)cc1OC
inactive: [1] 6% | [2] -0.6% | [3] 4.55% | [4] 3.45% | [5] -19.8% | [6] -11.6%

CCCC(=O)Nc1cc([N+](=O)[O-])c([N+](=O)[O-])cc1OC
inactive: [1] -3.7% | [2] -2.55% | [3] 0% | [4] 1.65% | [5] 13.8% | [6] -3%

CC(=O)NC(=O)NC1=NCCC(=O)N1CCc1c[nH]c2ccccc12
inactive: [1] 4.35% | [2] -29% | [3] -6.3% | [4] 6.25% | [5] -19.1% | [6] 7.2%

O=S(=O)(C/C=C/COc1ccccc1)c1ccc2ccccc2c1
inactive: [1] 3.05% | [2] 2.65% | [3] 23.8% | [4] 3.6% | [5] -5.85% | [6] -12.9%

Cc1ccccc1-c1c2ccccc2cc2c1ccc1ccccc12
inactive: [1] 12% | [2] -21.7% | [3] -5.05% | [4] -20.9% | [5] 9.35% | [6] 0.35%

Cc1cc(OC(C)C)cc(C)c1C(=O)OCC(C)N1CCCC1 (stereo unspecified)
inactive: [1] 11.8% | [2] -8.2% | [3] 19.9% | [4] 5.35% | [5] -4.9% | [6] 11.2%

COC(=O)c1ccccc1/C=C1\SC(=S)NC1=O
inactive: [1] -1.6% | [2] 6.3% | [3] 17.9% | [4] -9.85% | [5] -4.95% | [6] -0.7%

CC(=O)N(c1ccc(F)c(F)c1)c1ccc(F)c(F)c1
inactive: [1] -18.3% | [2] -5.55% | [3] -0.9% | [4] 1.5% | [5] 19.6% | [6] 14.2%

CC(C)(C)c1nc2c(o1)C(=Nc1ccc(F)cc1)c1ccccc1C2=O
inactive: [1] 8.6% | [2] 3.15% | [3] 14.7% | [4] 38.1% | [5] 0.65% | [6] -2.5%
